Data published in PubChem BioAssay (EPA / NIEHS).
Results filed as inconclusive are left out. The source holds several records for some structures; these can differ, active in one and inactive in another. Calls of active or inactive are those of the source. The calls were made as follows, unless noted: active = hit-call score of the fitted dose curve at least 0.9, where 1 is the maximum; inactive = score below 0.9.

Experiments:
[1] = target: human RAR-related Orphan Receptor beta (RORb), RORB (gene 6096) (UniProt Q92753); experiment: ATG_RORb_TRANS: Attagene TRANS-FACTORIAL HepG2 Assay for human RAR-related Orphan Receptor beta (RORb) (AID 2283010; active = hit-call score of the fitted dose curve at least 0.9, where 1 is the maximum)
Chain of human RAR-related Orphan Receptor beta (RORb), RORB (gene 6096) (Q92753 whole entry, looked up, the tested form may be a part): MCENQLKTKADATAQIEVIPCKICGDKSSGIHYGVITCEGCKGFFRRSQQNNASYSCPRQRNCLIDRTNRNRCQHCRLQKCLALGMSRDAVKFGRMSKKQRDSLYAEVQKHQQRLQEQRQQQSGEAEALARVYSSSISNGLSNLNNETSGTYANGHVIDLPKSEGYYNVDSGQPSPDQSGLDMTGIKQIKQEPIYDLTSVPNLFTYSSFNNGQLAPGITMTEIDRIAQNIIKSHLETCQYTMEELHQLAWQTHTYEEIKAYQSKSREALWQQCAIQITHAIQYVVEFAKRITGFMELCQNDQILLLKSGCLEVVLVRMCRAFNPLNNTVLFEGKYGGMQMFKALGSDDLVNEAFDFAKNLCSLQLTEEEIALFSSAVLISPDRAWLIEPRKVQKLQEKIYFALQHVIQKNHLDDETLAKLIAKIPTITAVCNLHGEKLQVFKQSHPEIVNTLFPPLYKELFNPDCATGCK
Procedure, shortened: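 HepG2 cells were transiently transfected with multiplexed GAL4-UAS reporter units expressing chimeric nuclear receptor–GAL4 proteins, then dosed for 24 h. Reporter mRNA was quantified by RT-PCR with fluorescent labelling and capillary electrophoresis; gain of signal was fitted relative to DMSO.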

[2] = target: human RAR-related Orphan Receptor gamma (RORg), RORC (gene 6097) (UniProt P51449); experiment: ATG_RORg_TRANS: Attagene TRANS-FACTORIAL HepG2 Assay for human RAR-related Orphan Receptor gamma (RORg) (AID 2283011; active = hit-call score of the fitted dose curve at least 0.9, where 1 is the maximum)
Chain of human RAR-related Orphan Receptor gamma (RORg), RORC (gene 6097) (P51449 whole entry, looked up, the tested form may be a part): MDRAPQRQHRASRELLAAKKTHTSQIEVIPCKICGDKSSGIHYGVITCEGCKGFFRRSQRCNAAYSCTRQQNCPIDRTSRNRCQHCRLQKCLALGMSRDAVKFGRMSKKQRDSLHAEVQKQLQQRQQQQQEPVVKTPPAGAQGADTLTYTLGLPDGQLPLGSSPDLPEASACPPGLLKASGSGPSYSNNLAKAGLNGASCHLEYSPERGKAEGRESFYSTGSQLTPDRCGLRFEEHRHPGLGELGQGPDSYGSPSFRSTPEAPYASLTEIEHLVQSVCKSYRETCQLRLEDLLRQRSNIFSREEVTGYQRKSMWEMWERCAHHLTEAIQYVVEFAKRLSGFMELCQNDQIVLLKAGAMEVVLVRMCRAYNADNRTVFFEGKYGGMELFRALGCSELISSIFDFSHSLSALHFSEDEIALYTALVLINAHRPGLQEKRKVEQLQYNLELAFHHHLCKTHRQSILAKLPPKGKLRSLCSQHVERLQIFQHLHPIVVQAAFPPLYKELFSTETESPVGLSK
Procedure, shortened: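 Activity is scored as increase in GAL4-UAS reporter mRNA over DMSO, detected by fluorescent RT-PCR and capillary electrophoresis in HepG2 cells transiently expressing a RORg-Gal4 chimera, 24 h after dosing.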

[3] = target: Retinoic acid receptor RXR-alpha (Homo sapiens) (UniProt P19793); experiment: ATG_RXRa_TRANS: Attagene TRANS-FACTORIAL HepG2 Assay for human Retinoid X Receptor alpha (RXRa) (AID 2283012; active = hit-call score of the fitted dose curve at least 0.9, where 1 is the maximum)
Chain of Retinoic acid receptor RXR-alpha (Homo sapiens) (P19793 whole entry, looked up, the tested form may be a part): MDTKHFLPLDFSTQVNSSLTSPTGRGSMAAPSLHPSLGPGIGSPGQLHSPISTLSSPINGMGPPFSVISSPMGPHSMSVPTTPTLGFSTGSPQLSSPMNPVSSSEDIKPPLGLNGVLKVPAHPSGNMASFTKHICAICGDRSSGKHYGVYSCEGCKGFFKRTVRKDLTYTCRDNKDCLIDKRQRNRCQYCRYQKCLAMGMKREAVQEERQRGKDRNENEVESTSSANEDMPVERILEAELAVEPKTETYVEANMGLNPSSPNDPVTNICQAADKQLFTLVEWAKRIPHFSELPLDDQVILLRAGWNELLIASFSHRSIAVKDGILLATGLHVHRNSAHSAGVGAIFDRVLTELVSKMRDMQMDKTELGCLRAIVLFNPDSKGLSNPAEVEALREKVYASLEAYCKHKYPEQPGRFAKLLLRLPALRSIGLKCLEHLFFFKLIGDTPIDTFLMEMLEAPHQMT
Procedure, shortened: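 HepG2 cells transiently transfected with multiplexed GAL4-UAS reporter units and chimeric NR-GAL4 fusions, dosed 24 h. Reporter mRNA measured by RT-PCR, FAM labelling, HpaI digestion and capillary electrophoresis; gain-of-signal fitted relative to DMSO baseline.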

[4] = target: human Retinoid X Receptor beta (RXRb), RXRB (gene 6257) (UniProt P28702); experiment: ATG_RXRb_TRANS: Attagene TRANS-FACTORIAL HepG2 Assay for human Retinoid X Receptor beta (RXRb) (AID 2283013; active = hit-call score of the fitted dose curve at least 0.9, where 1 is the maximum)
Chain of human Retinoid X Receptor beta (RXRb), RXRB (gene 6257) (P28702 whole entry, looked up, the tested form may be a part): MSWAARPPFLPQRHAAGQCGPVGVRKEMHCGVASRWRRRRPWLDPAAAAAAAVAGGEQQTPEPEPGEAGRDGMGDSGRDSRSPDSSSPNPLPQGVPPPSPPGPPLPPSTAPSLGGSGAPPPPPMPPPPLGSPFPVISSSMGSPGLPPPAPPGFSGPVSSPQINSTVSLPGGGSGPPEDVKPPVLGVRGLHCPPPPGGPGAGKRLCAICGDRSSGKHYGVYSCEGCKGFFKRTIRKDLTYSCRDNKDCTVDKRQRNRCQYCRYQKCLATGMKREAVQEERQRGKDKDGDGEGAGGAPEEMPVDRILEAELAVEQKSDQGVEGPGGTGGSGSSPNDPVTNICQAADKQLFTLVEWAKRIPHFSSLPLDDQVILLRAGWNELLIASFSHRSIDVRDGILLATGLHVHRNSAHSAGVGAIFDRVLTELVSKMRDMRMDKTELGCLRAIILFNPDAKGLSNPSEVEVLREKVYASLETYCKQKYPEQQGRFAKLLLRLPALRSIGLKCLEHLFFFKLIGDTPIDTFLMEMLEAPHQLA
Procedure, shortened: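 HepG2 cells transiently transfected with multiplexed reporter units driven by GAL4-UAS and exogenous chimeric NR-Gal4 proteins; treated 24 h. Reporter mRNA measured by RT-PCR, 6-FAM labelling and capillary electrophoresis; gain-of-signal fitted versus DMSO baseline.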

[5] = read-out: E-selectin (Homo sapiens) (UniProt P16581); experiment: BSK_3C_Eselectin: BioMAP Diversity Plus: 3C Assay for Eselectin Biomarker Activity (AID 2283015); settings: primary human endothelial cells (HUVEC); actives raise or lower the signal
Procedure, shortened: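 Human vascular endothelium from umbilical vein is exposed to test chemicals for 24 h. E-selectin levels are read by ELISA and compared with DMSO controls.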

[6] = read-out: Interleukin-1 alpha (IL1a), IL1A (gene 3552); experiment: BSK_BE3C_IL1a: BioMAP Diversity Plus: BE3C Assay for Interleukin-1 alpha (IL1a) Biomarker Activity (AID 2283016); settings: primary human bronchial epithelial cells; actives raise or lower the signal
Procedure, shortened: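 Human primary bronchial epithelial cells (BE3C system) were dosed with compound and IL-1a measured by ELISA 24 h later. Activity was fitted bidirectionally against DMSO baseline; cytotoxicity was tracked in parallel cultures by SRB total-protein staining.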

[7] = read-out: Monocyte Chemoattractant Protein-1 (MCP1), CCL2 (gene 6347); experiment: BSK_3C_MCP1: BioMAP Diversity Plus: 3C Assay for Monocyte Chemoattractant Protein-1 (MCP1) Biomarker Activity (AID 2283017); settings: primary human endothelial cells (HUVEC); actives raise or lower the signal
Procedure, shortened: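 Endothelial cells from human umbilical vein are dosed with chemical, cultured 24 h, then assayed for MCP-1 by ELISA; both increases and decreases are modelled against DMSO controls.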

[8] = read-out: Monocyte Chemoattractant Protein-1 (MCP1), CCL2 (gene 6347); experiment: BSK_4H_MCP1: BioMAP Diversity Plus: 4H Assay for Monocyte Chemoattractant Protein-1 (MCP1) Biomarker Activity (AID 2283018); settings: primary human endothelial cells (HUVEC); actives raise or lower the signal
Procedure, shortened: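 Human umbilical vein endothelial cells (4H system) dosed with chemical; MCP-1 measured by ELISA 24 h after dosing. Bidirectional curve fitting against DMSO negative control as baseline; parallel SRB total-protein staining tracks overt cytotoxicity.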

[9] = read-out: Human Leukocyte Antigen - DR isotype (HLADR), HLA-DRA (gene 3122); experiment: BSK_3C_HLADR: BioMAP Diversity Plus: 3C Assay for Human Leukocyte Antigen - DR isotype (HLADR) Biomarker Activity (AID 2283019); settings: primary human endothelial cells (HUVEC); actives raise or lower the signal;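 also: ELISA of cell-surface HLA-DR on HUVEC 24 h after dosing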
Procedure, shortened: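 Endothelial cells from human umbilical vein are treated with test chemical; after 24 h, HLA-DR levels are measured by ELISA. Data are fitted in both directions using DMSO as the baseline.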

[10] = read-out: Interleukin-8 (IL8), CXCL8 (gene 3576); experiment: BSK_3C_IL8: BioMAP Diversity Plus: 3C Assay for Interleukin-8 (IL8) Biomarker Activity (AID 2283020); settings: primary human endothelial cells (HUVEC); actives raise or lower the signal
Procedure, shortened: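 Primary human umbilical vein endothelial cells (3C system) were exposed to test chemical for 24 h, then IL-8 was quantified by ELISA. Responses were fitted bidirectionally against DMSO vehicle as baseline.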

[11] = read-out: Monokine induced gamma interferon (MIG), CXCL9 (gene 4283); experiment: BSK_3C_MIG: BioMAP Diversity Plus: 3C Assay for Monokine induced gamma interferon (MIG) Biomarker Activity (AID 2283021); settings: primary human endothelial cells (HUVEC); actives raise or lower the signal;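 as to AC50: MIG protein level measured by immunoassay in the treated endothelial cultures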
Procedure, shortened: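 Primary human umbilical vein endothelial cells in the 3C system were exposed to chemical for 24 h, after which MIG was quantified by ELISA. Activity was fitted bidirectionally against DMSO as negative control and baseline.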

[12] = target: human Vitamin D Receptor (VDR), VDR (gene 7421) (UniProt P11473); experiment: ATG_VDR_TRANS: Attagene TRANS-FACTORIAL HepG2 Assay for human Vitamin D Receptor (VDR) (AID 2283022; active = hit-call score of the fitted dose curve at least 0.9, where 1 is the maximum)
Chain of human Vitamin D Receptor (VDR), VDR (gene 7421) (P11473 whole entry, looked up, the tested form may be a part): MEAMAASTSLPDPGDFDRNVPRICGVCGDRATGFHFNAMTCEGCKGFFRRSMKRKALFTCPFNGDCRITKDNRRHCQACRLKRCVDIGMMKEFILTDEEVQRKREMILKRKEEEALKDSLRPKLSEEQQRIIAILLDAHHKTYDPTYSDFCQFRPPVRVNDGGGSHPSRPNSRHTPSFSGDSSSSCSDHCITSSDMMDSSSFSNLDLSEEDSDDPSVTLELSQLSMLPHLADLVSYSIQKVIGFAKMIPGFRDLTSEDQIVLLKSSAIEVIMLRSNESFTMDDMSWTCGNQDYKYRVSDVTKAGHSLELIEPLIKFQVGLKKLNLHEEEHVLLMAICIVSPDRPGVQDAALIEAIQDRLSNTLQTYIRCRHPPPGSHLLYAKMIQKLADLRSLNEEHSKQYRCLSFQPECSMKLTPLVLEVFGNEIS
Procedure, shortened: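 Fluorescence of labelled reporter cDNA fragments, resolved by capillary electrophoresis, gives mRNA induction after 24 h treatment of HepG2 cells carrying transfected Gal4-fusion reporter units. Activity is fitted in the positive direction with DMSO as baseline.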

[13] = BSK_3C_SRB: Viability Assessment in the BioMAP Diversity Plus: 3C Assay (AID 2283023); settings: primary human endothelial cells (HUVEC);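 also: fitted both ways against DMSO so a hit may be signal rise or drop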
Procedure, shortened: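 Cells were dosed with chemical, cultured 24 h, fixed with 10% TCA, stained with 0.1% SRB and read at 560 nm. Human umbilical vein endothelium was used; DMSO served as negative control and baseline.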

[14] = read-out: Matrix Metallopeptidase 1 (MMP1), MMP1 (gene 4312); experiment: BSK_BE3C_MMP1: BioMAP Diversity Plus: BE3C Assay for Matrix Metallopeptidase 1 (MMP1) Biomarker Activity (AID 2283024); settings: primary human bronchial epithelial cells; actives raise or lower the signal
Procedure, shortened: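 Primary human bronchial epithelial cells were dosed with test chemicals, and MMP1 levels were measured by ELISA 24 h later. Data were fitted bidirectionally against DMSO as the negative control and activity baseline.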

[15] = BSK_3C_Vis: BioMAP Diversity Plus: 3C Assay for Morphology Visualization (AID 2283025); settings: primary human endothelial cells (HUVEC);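 also: fitted both ways so gain or loss versus DMSO counts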
Procedure, shortened: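 Human umbilical vein endothelial cells in the 3C system were imaged by light microscopy 24 h after chemical dosing to record cell morphology. Activity was fitted bidirectionally against DMSO as negative control and baseline; the endpoint serves as a background control.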

[16] = read-out: Pselectin, SELP (gene 6403); experiment: BSK_4H_Pselectin: BioMAP Diversity Plus: 4H Assay for Pselectin Biomarker Activity (AID 2283026); settings: primary human endothelial cells (HUVEC); actives raise or lower the signal
Procedure, shortened: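 Primary human umbilical vein endothelial cells were exposed to test chemical for 24 h, then cell-surface P-selectin was quantified by ELISA. Activity was fitted bidirectionally against DMSO as negative control and baseline.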

[17] = BSK_4H_SRB: Viability Assessment in the BioMAP Diversity Plus: 4H Assay (AID 2283027); settings: primary human endothelial cells (HUVEC);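 also: cells exposed to compound for 24 h before staining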;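 as to AC50: curves fitted both ways versus DMSO so AC50 may be loss or gain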
Procedure, shortened: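 Human umbilical vein endothelial cells, 24 h after chemical dosing; total protein measured by 0.1% sulforhodamine B staining after 10% TCA fixation, read at 560 nm. Bidirectional fitting against DMSO.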

[18] = BSK_BE3C_SRB: Viability Assessment in the BioMAP Diversity Plus: BE3C Assay (AID 2283028); settings: primary human bronchial epithelial cells;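 as to AC50: fitted both ways so AC50 may mark signal gain or loss versus DMSO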
Procedure, shortened: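 Overt cytotoxicity was assessed as total protein in confluent human primary bronchial epithelial cultures 24 h after chemical addition, using 0.1% sulforhodamine B staining read at 560 nm.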

[19] = read-out: Thrombomodulin, THBD (gene 7056); experiment: BSK_3C_Thrombomodulin: BioMAP Diversity Plus: 3C Assay for Thrombomodulin Biomarker Activity (AID 2283029); settings: primary human endothelial cells (HUVEC); actives raise or lower the signal
Procedure, shortened: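 Primary human umbilical vein endothelial cells (3C system) were exposed to chemical for 24 h, then thrombomodulin levels were measured by ELISA. Activity was fitted bidirectionally against the DMSO negative control as baseline.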

[20] = target: human Thyroid Receptor alpha (THRa1), THRA (gene 7067) (UniProt P10827); experiment: ATG_THRa1_TRANS: Attagene TRANS-FACTORIAL HepG2 Assay for human Thyroid Receptor alpha (THRa1) (AID 2283014; active = hit-call score of the fitted dose curve at least 0.9, where 1 is the maximum)
Chain of human Thyroid Receptor alpha (THRa1), THRA (gene 7067) (P10827 whole entry, looked up, the tested form may be a part): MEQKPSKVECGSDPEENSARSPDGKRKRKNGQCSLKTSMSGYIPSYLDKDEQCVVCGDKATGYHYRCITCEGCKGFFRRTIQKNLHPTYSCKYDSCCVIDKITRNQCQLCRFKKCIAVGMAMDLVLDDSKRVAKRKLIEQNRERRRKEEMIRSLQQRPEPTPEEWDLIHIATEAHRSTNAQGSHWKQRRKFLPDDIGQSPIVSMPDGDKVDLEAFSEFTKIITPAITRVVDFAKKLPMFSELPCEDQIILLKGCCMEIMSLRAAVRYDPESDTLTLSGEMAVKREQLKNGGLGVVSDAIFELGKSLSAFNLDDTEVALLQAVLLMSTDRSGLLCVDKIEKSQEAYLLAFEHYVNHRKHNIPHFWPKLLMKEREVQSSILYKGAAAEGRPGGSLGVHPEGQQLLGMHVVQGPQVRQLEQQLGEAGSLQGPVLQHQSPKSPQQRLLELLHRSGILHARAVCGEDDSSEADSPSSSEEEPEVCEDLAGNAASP
Procedure, shortened: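 First, HepG2 cells receive multiple GAL4-UAS reporter units and the chimeric receptor. They are then dosed for 24 h, after which RNA is reverse-transcribed, amplified, labelled, HpaI-cut and sized by capillary electrophoresis; gain relative to DMSO is scored.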

Measured: AC50

Chain of E-selectin (Homo sapiens) (P16581 whole entry, looked up): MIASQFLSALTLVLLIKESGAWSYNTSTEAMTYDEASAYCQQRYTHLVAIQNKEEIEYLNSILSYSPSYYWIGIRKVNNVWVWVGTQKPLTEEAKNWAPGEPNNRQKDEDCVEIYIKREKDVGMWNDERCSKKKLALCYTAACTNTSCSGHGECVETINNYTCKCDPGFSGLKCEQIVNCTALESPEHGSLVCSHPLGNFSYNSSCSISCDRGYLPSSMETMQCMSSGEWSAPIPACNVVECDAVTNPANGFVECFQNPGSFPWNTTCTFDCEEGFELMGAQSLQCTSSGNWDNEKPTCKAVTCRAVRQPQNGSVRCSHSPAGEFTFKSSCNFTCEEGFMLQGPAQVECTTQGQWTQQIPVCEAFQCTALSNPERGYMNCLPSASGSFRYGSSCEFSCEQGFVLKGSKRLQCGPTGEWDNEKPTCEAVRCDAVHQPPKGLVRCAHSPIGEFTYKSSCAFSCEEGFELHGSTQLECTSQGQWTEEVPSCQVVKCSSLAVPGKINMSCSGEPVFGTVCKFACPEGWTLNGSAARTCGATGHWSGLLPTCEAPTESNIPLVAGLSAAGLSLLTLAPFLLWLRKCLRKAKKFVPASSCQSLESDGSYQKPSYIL

CC(=NC#N)N(C)Cc1ccc(Cl)nc1
active: [17] 7.17 µM
not listed: [20]
inactive: all other assays above

CCCSP(=O)(OCC)SCCC
not listed: [2] | [9] | [20]
inactive: all other assays above

CCCCOC(=O)c1ccccc1C(=O)O
active: [15] 0.28 µM
not listed: [9] | [12]
inactive: all other assays above

CN(C)NC(=O)CCC(=O)O
not listed: [3] | [9]
inactive: all other assays above

CCOP(=S)(Oc1cnc(C(C)(C)C)nc1)OC(C)C (centres undefined)
active: [5] 31.2 µM | [7] 38 µM | [8] 33.4 µM | [10] 30.2 µM | [11] 34.2 µM | [13] 35.5 µM | [15] 39.8 µM | [16] 32 µM | [17] 34.1 µM
not listed: [2] | [9]
inactive: all other assays above

Cc1ccn2nc(S(=O)(=O)Nc3c(F)cccc3F)nc2n1
active: [17] 0.229 µM
not listed: [9] | [12] | [20]
inactive: all other assays above

CCOP(=S)(OCC)Oc1ccc2c(C)c(Cl)c(=O)oc2c1
active: [18] 20 µM | [19] 6.69 µM
not listed: [4] | [9] | [12]
inactive: all other assays above

CSc1nnc(C(C)(C)C)c(=O)n1N
not listed: [2] | [9] | [12]
inactive: all other assays above

CNC(=O)ON=C(SC)C(=O)N(C)C
active: [15] 39 µM
not listed: [2] | [3] | [12] | [20]
inactive: all other assays above

CCCCOC(=O)[C@@H](C)Oc1ccc(Oc2ccc(C#N)cc2F)cc1
not listed: [4] | [12]
inactive: all other assays above

CN(C)[C@@H]1C(=O)C(C(N)=O)=C(O)[C@@]2(O)C(=O)C3=C(O)c4c(O)cccc4[C@@](C)(O)[C@H]3[C@H](O)[C@@H]12
inactive: [1] | [3] | [4] | [20] | [5] | [6] | [7] | [8] | [9] | [10] | [11] | [13] | [14] | [15] | [16] | [17] | [18] | [19]
active: [14] 15.8 µM
